# According to the supplement of paper PMC7156485:
# ± gives the standard deviation of the averaged measurements.
# Tests used:
# Conditions in all cases: concentration: 10 µM; 24 h
# HCC1569 [1] = assay: cell number relative to DMSO (% of DMSO); higher = more cells (less growth inhibition / toxicity)
# Summary of the method: (§1)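 For HCC1569 and TDF cells, compounds at 10 µM were applied for 24 h at 37 °C in triplicate in 384-well plates. Cells were fixed in 3.7% formaldehyde, stained for H1.0 and with DAPI, and imaged at ×10 over six fields per well. The endpoint, H1.0 nuclear intensity or cell number, is shown as percent of the plate control using the median of replicates. Positional effects were smoothed for HCC1569 only.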
# TDF [2] = assay: as above
# Summary of the method: as §1
# TDF [3] = assay: H1.0 immunofluorescence intensity relative to DMSO (% of DMSO); higher = stronger H1.0 induction, active = 120 or more
# Summary of the method: as §1
# HCC1569 [4] = assay: H1.0 immunofluorescence intensity relative to DMSO (% of DMSO); higher = stronger H1.0 induction, active = 140 or more
# Summary of the method: as §1
# 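Throughout, for H1.0 immunofluorescence intensity relative to DMSO: TDF is a line of transformed human dermal fibroblasts of mesenchymal origin.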
# 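Throughout, for cell number relative to DMSO: TDF denotes transformed human dermal fibroblasts of mesenchymal origin.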
SMILES,cell number (HCC1569 [1]),cell number (TDF [2]),H1.0 immunofluorescence intensity (TDF [3]),H1.0 immunofluorescence intensity (HCC1569 [4])
Cn1cc[nH]c1=S [Methimazole],107,103,97.9 (inactive),102 (inactive)
COc1ccc(C2CNC(=O)C2)cc1OC1CCCC1 (stereo unspecified) [Rolipram],101 ± 1.8,108 ± 4.6,91.5 (inactive),110 (inactive)
c1cc(OCCN2CCCCC2)cc(-c2n[nH]c3ccc(-c4ncn[nH]4)cc23)c1,88.3,107,84.6 (inactive),115 (inactive)
Nc1ncnc2n[nH]c(Nc3ccc(F)cc3)c12 [MNK1 Inhibitor],91.2,110,88.8 (inactive),140 (inactive)
Nc1nc(Nc2ccccc2)nc2c1ncn2C1OC(CO)C(O)C1O (stereo unspecified) [2-Phenylaminoadenosine],101,100,90 (inactive),102 (inactive)
Cn1cc(-c2ccc3nnc(C(F)(F)c4ccc5ncccc5c4)n3n2)cn1,102,96,96.1 (inactive),101 (inactive)
COc1cc2c(c(OC)c1OC)-c1c(cc3c(c1OC)OCO3)CC(C)C(C)(O)C2OC(=O)c1ccccc1 (stereo unspecified) [Schisantherin A],106,95,98.5 (inactive),97.7 (inactive)
Cc1coc2c1C(=O)C(=O)c1c-2ccc2c1CCCC2(C)C [Tanshinone IIA],85.3 ± 2.9,45.7 ± 6,113 (inactive),114 (inactive)
CSc1ccc2c(c1)N(CCC1CCCCN1C)c1ccccc1S2 (stereo unspecified) [Thioridazine],102,102,105 (inactive),133 (inactive)
